# Screening data from PubChem.
# Rows were chosen to be rich in hits. Some 11% of all compounds tested hit in one or more screens of this group.
# Pf growth 48h: P. falciparum growth inhibition at 48 hours (one generation) | P. falciparum luciferase growth in erythrocytes, 48 h | Potency, µM (top dose mostly 28.7 µM), without a hit: at the highest dose activity change, negative = inhibition, hits mostly inhibitors | actives 5.9% (n = 310,000) | AID 504832
#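 Luminescence readout; reporter = integrated firefly luciferase in P. falciparum. RBC culture at 2% hematocrit, 0.1% parasitemia final, 37 C/5% CO2; decreased signal taken as growth inhibition.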
# AmpC detergent: inhibitors of E. coli AmpC beta-lactamase with detergent; P00811; AmpC hydrolysis of nitrocefin, absorbance 480 nm, 0.01% Triton; Potency, µM (titrated, usually from 114 µM), for inactives: at the highest dose activity change, negative = inhibition, most hits filed as inhibitors; actives 0.041% (n = 370,000); AID 485294;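 note: 0% = no-compound wells and -100% = no-enzyme wells; nearly all actives have a fitted effect of over 25% in size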
# Target sequence (P00811 whole entry, looked up): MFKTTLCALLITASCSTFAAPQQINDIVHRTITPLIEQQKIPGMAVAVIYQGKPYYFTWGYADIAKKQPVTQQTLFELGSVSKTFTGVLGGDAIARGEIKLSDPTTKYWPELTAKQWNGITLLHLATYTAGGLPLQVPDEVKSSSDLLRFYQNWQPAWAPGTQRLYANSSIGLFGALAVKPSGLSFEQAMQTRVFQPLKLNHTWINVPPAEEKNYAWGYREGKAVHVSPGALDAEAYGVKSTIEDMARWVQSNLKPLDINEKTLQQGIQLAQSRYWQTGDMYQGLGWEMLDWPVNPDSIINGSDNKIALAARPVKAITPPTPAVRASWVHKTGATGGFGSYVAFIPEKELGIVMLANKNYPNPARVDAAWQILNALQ
#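 AmpC (5.3 nM in the dispensed reagent) in 20 mM phosphate pH 7.0 with 0.01% (detergent screen) or 0.0001% Triton X-100 was preincubated with compounds for 15 min at room temperature. Nitrocefin was then added from an 800 uM solution, and hydrolysis was followed at 480 nm.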
# AMA1 RON2 block: AMA1-RON2 (P. falciparum) interaction inhibition | AID 720542 | Potency, µM (top dose mostly 58.2 µM), for the others: at the highest dose activity change, negative = inhibition, most hits filed as inhibitors | actives 0.2% (n = 360,000) | AlphaScreen AMA1-biotinylated RON2 peptide binding;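 note: 0% = vehicle wells and -100% = peptide control; nearly all actives have a fitted effect of over 45% in size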
#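 AMA1 (3D7) with his tag at 25 nM final met compounds first, then biotinylated RON2 peptide at 25 nM; detection used donor plus acceptor beads, 10 µg/mL apiece, read by AlphaScreen after 30 min at room temperature.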
# AmpC no deterg: blocks E. coli AmpC beta-lactamase in detergent-free assay. P00811. AmpC nitrocefin hydrolysis, absorbance 480 nm, 0.0001% Triton. Potency, µM (highest dose often 57.1 µM), for the others: top-dose activity change, negative = inhibition, hits mostly inhibitors. actives 0.52% (n = 330,000);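 note: plate controls were no compound for no effect and no enzyme for full effect; nearly all actives have a fitted effect of over 20% in size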
#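 20 mM phosphate pH 7.0 + 0.01% (detergent screen) or 0.0001% Triton X-100; 5.3 nM AmpC reagent; cpd preinc 15 min RT; nitrocefin (800 uM stock) to start; A480 q20 s × 4 min; Activity was normalised to no-enzyme and no-compound control wells.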
# Pf growth 96h: inhibits malaria parasite growth, 96 h; P. falciparum luciferase reporter growth, 96 h; Potency, µM (top dose mostly 28.7 µM), for inactives: at the highest dose activity change, negative = inhibition, actives largely listed as inhibitors; actives 6.9% (n = 320,000); AID 504834
#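 96 h incubation, 37 C, 5% CO2, of luciferase-reporter P. falciparum-infected RBCs (2% hematocrit, 0.05% parasitemia final) with test compounds; endpoint luminescence.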
# HCV inh: inhibitors of hepatitis C virus infection. Huh7.5.1 HCVcc-Cre infection, luciferase reporter, 44 h. Potency, µM (highest dose often 41.8 µM), for the others: at the highest dose activity change, negative = inhibition, actives largely listed as inhibitors. actives 3.4% (n = 340,000). AID 651820
#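 Luciferase read-out (15 sec integration) after a 15 min room-temperature substrate step quantifies HCVcc-Cre infection. Cells, 1,000 per well, had compound added 4 h post-plating, then virus at ~0.5 moi, and were cultured 44 h.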
# An asterisk follows results filed as active; ? = inconclusive; · = not tested or not shown; [ ] = dose if it differs, or a comment. Calls come from the whole dose curve; as a rule, active = well fitted curve in the direction sought with a large enough effect; inconclusive = small, poorly fitted or top-dose-only effect, or another doubt; inactive = no such curve, though single readings can be large; an effect the other way counts as inactive or inconclusive. Unless noted, % is set by controls: 0 for no effect and ±100 for the full control effect; potency is the fitted concentration of half-maximal effect.
SMILES,Pf growth 48h,AmpC detergent,AMA1 RON2 block,AmpC no deterg,Pf growth 96h,HCV inh
CC(=O)N1c2ccc3ccccc3c2C2C=CCC2C1c1ccc(Br)cc1 (centres undefined),5.86µM*,-6.1%,·,37.8%,45.5%,-23.1%
Cc1ccc(SCc2[nH]nc3c2C2(C(=O)Nc4ccc(F)cc42)C(C#N)=C(N)O3)cc1 (centres undefined),4.2%,-2.9%,-14.5%,-14.1%,·,-2.6%
COc1ccc(C2SCC(=O)N2c2ccc(OC)cc2)cc1 (centres undefined),3.0%,1.5%,0.0%,8.6%,374.4%,-10.3%
Cc1oc(-c2ccc(Cl)cc2)nc1CN1CCCC(C(=O)N2CCN(C(=O)c3ccco3)CC2)C1 (centres undefined),·,-18.8%,-6.0%,135.5%,?,2µM*
COc1ccc(OC2C(=O)N(c3cc(C)ccc3C)C2c2ccc(OC)c(OC)c2)cc1 (centres undefined),7.38µM*,-16.5%,7.4%,-7.1%,20.4%,-2.5%
CCn1c(SCC(=O)Nc2cc(C)on2)nnc1-c1ccc(S(=O)(=O)N2CCCC2)cc1,?,?,-2.1%,0.4%,-0.6%,16.1%
CCC(=O)c1ccc(OCC(=O)Nc2nc(-c3cccnc3)cs2)cc1,?,-13.9%,-0.7%,-14.0%,?,13.7%
Cc1ccc(Sc2ccc(N3CCCC(C(=O)Nc4ccc(Br)cc4)C3)nn2)cc1 (centres undefined),·,20.2%,·,·,·,·
CCCCCCCc1c(C)nc(N2CCOCC2)[nH]c1=O,1.47µM*,3.7%,-2.7%,-16.6%,·,11.8%
COc1cc(NS(C)(=O)=O)ccc1Nc1c2ccccc2nc2ccccc12,1.04µM*,-1.8%,6.3%,-27.3%,0.928µM*,0.891µM*
CCCCCCCOC(=O)C1=C(C)Nc2ncnn2C1c1cccs1 (centres undefined),10.4µM*,-2.8%,-4.4%,-17.7%,38.6%,?
CCOC(=O)c1cc2c(=O)n3ccccc3nc2n(CC2CCCO2)c1=NC(=O)c1ccc(F)cc1 (centres undefined),·,1.6%,·,·,·,·
Cc1cc(Cl)ccc1NC(=O)CSc1nnc(Cc2cccs2)n1Cc1ccco1,?,?,-9.9%,-29.2%,·,?
Cc1ccc(C(C)C)c(OCc2ccc(C(=O)N/N=C/c3ccc(C(=O)O)cc3)cc2)c1,?,-14.2%,0.1%,-30.7%,-5.4%,-13.5%
COC(=O)[C@@]1(Cc2ccc(OC)cc2)[C@H]2c3cc(C(=O)N4CCCC4)n(CCN4CCNC4=O)c3C[C@H]2CN1C(=O)c1ccccc1,1.85µM*,-13.9%,·,336.2%,1.65µM*,4.7%[8.37 µM]
Cc1ccccc1NC(=O)COc1ccc(Br)cc1CNCCCO,?,2.2%,0.5%,-3.8%[2.29 µM],1.85µM*,6.5%
COc1ccc(C(=O)Nc2ccc(S(=O)(=O)N3CCc4ccccc43)cc2)cc1,·,·,2.3%,·,·,11.2µM*
CCOC(=O)C1=C(C)N=c2s/c(=C\c3cccn3C)c(=O)n2C1c1cccc(OC)c1OC (centres undefined),2.08µM*,-13.8%,-0.9%,1.4%,?,11.2%
CCOc1ccc(NC(=O)CNC(=O)c2nn(-c3ccc(OC)cc3)c(=O)c3ccccc23)cc1,9.28µM*,?,-16.3%,-3.8%,-9.9%,-4.8%
CC(C)C(=O)N1CCc2cc(-c3csc(N)n3)ccc21,10.4µM*,0.8%,-1.4%,-23.7%,-12.4%,-27.3%
COCCNc1nnc(SC(C)C(=O)Nc2c(C)n(C)n(-c3ccccc3)c2=O)s1 (centres undefined),10.4%,-3.9%,1.9%,-6.7%,14.9%,22.2%
COc1ccc(CCNC(=O)CCn2c(=O)c3ccccc3n(CC(=O)Nc3ccccc3F)c2=O)cc1OC,·,-6.6%,·,·,·,·
CC(C)(C)NS(=O)(=O)c1ccc(CCC(=O)NCc2ccco2)cc1,-28.4%,?,1.1%,-1.0%,11.7µM*,9.3%
O=C(NCCc1ccccc1)c1cc(-c2ccccc2)nc2n[nH]c(-c3ccccc3)c12,·,-4.8%,·,·,·,·
CCOC(=O)Cc1csc(NC(=O)c2ccc(N3CCOCC3)cc2[N+](=O)[O-])n1,7.6%,-2.2%,-24.8%,-0.9%,9.6%,11.2µM*
SMILES,Pf growth 48h,AmpC detergent,AMA1 RON2 block,AmpC no deterg,Pf growth 96h,HCV inh
COc1ccc(CCNc2nc(SCc3cccc(Cl)c3)nc3ccccc23)cc1OC,·,-1.4%,·,·,·,·
COCCNC(=O)/C(C#N)=C/c1cccc(/C=C(\C#N)C(=O)NCCOC)c1,?,-3.8%,11.3%,-50.9%,?,10µM*
O=[N+]([O-])c1ccccc1/C=N\N1CCN(Cc2ccccc2Cl)CC1,2.8%,?,20µM*,-17.9%,-26.4%,-3.5%
N/C(=N\OC(=O)Cc1ccc(Cl)cc1)c1ccccn1,·,-11.5%,17.7%,-14.0%,-7.2%,13.6%
CC(=O)N1c2ccccc2CC1C(=O)NCc1cccc(Cl)c1 (centres undefined),·,16.5%,·,·,·,·
Cc1ccc(C(=O)Nc2ccc(C(=O)N/N=C/c3c[nH]c4ccccc34)cc2)cc1,-29.1%,?,25.8%,-31.0%,-25.2%,?
CC(C(=O)N1CCc2ccccc21)N1CCN(S(=O)(=O)c2cccc(C(F)(F)F)c2)CC1 (centres undefined),11.7µM*,?,-0.1%,82.7%,13.1µM*,-22.6%
CCOc1cc(/C=N/NC(=O)c2cccc([N+](=O)[O-])c2)ccc1OS(=O)(=O)c1ccccc1,11.7µM*,?,-3.3%,-28.3%,?,8.91µM*
NC(N)=Nc1nc2ccc([N+](=O)[O-])cc2[nH]1,8.28µM*,-5.5%,61.0%,-8.1%,4.15µM*,10.8%
CCOc1ccccc1CNC(=O)c1[nH]c2ccccc2c1Sc1ccccc1,·,2.8%,·,·,·,·
CCN(CC)CCn1c2c(c(SCC(=O)Nc3cccc(C(F)(F)F)c3)nc1=O)CCC2,·,-9.9%,·,·,·,·
